For some of these results: Measured potencies and affinities stand elsewhere.

What all share (set-up): scale not given: direction of the effect not stated beside the values
Assay [1] deals with Protein translocase subunit SecA (Escherichia coli (strain K12)) (UniProt P10408). Briefly: Assay to Identify E. coli SecA ATPase Inhibitors. Format: functional. The settings on record: 30 µM.
Assay [2] concerns the target T1, Ubiquitin-activating enzyme e1, putative (Leishmania donovani (strain BPK282A1)) (UniProt E9BSI1).
T1 sequence (whole entry): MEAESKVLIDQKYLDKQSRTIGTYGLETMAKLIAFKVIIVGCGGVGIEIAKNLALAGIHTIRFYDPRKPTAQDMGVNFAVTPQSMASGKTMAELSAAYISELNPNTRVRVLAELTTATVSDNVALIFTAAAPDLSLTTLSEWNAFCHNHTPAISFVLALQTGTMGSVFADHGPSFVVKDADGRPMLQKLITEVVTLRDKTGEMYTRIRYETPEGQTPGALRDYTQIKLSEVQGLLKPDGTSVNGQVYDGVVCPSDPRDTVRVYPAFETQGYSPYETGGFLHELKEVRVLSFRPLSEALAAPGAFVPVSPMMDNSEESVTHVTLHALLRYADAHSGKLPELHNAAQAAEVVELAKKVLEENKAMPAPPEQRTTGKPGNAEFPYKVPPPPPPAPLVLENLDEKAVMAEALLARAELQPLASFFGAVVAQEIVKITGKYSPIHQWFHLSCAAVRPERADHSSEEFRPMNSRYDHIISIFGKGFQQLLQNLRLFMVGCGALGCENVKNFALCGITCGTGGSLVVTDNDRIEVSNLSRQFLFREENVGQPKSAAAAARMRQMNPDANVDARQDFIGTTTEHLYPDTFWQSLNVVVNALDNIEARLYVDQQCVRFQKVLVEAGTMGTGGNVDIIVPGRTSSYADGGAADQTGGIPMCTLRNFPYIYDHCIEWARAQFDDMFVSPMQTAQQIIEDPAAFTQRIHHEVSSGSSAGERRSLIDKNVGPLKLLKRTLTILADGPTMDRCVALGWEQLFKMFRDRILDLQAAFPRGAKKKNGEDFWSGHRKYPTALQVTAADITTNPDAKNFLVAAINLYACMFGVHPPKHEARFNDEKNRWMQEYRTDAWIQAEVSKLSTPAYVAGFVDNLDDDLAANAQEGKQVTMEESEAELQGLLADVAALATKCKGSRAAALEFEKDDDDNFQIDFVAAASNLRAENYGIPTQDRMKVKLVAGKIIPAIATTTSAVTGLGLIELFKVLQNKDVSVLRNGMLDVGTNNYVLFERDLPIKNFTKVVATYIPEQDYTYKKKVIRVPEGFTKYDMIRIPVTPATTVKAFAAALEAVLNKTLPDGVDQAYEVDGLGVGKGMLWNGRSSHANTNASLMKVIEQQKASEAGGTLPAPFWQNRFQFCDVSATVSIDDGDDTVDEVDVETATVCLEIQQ
Briefly: Leishmania donovani Ubiquitin Activating Enzyme (LdE1). In kind it is functional. As to conditions: 30 µM.

In assay [3] the target is AMP-activated protein kinase, AMPK (Homo sapiens) (UniProt P54646+O43741+P54619+Q9UGJ0+Q9Y478+Q13131+Q9UGI9). Briefly: AMP-dependent Kinase enzyme assay. An in vitro enzyme assay that detects ADP turnover that is directly proportional to AMPK activity. This uses naive AMPK that is activated during the assay with MK-8722. The settings on record: 30 µM. Format: functional.

Assay [4] deals with Sialic acid-binding Ig-like lectin 9 (Homo sapiens) (UniProt Q9Y336). Briefly: Hs-Siglec9 ALPHAscreen SOP 20170721. As to conditions: 10 µM.
Assay [5] deals with Trypanosoma cruzi. Briefly: Trypanosoma cruzi phosphomannomutase and mannose-1-phosphate guanylyltransferase assay. In kind it is functional. As to conditions: 10 µM.
The target in assay [6] is T2, Arginase-2, mitochondrial (Homo sapiens) (UniProt P78540).
T2 sequence (whole entry): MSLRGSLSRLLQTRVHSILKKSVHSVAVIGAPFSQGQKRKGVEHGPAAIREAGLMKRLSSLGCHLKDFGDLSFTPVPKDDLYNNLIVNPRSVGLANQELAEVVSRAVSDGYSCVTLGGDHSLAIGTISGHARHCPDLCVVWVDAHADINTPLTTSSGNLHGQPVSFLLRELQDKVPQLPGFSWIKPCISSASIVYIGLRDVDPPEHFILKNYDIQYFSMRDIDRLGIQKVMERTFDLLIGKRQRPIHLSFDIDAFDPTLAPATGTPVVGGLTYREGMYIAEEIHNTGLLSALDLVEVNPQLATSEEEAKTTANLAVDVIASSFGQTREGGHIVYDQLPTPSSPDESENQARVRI
Briefly: in vitro enzyme assay to detect the production of urea directly proportional to the activity of Arginase II. Further: in the data most compounds retested in dose-response had high values. In kind it is functional. As to conditions: 33.3 µM.

The target of assay [7] is T3, Proteasome subunit beta (Trypanosoma cruzi) (UniProt O96673).
T3 sequence (whole entry): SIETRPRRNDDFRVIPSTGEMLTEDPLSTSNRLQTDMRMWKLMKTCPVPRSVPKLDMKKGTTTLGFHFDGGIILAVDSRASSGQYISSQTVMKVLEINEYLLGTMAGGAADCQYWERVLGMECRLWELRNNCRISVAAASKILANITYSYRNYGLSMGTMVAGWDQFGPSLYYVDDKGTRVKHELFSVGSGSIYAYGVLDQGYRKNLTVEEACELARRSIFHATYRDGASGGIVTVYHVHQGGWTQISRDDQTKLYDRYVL
Briefly: Trypanosoma cruzi proteasome chymotrypsin-like activity (TcProtChymo) assay. Further: in the data most compounds retested in dose-response had high values. In kind it is functional. As to conditions: 9.37 µM.

The species named for assay [8] is Homo sapiens. Briefly: To identify inhibition of the IFN signalling (Jak-Stat) pathway via expression of an eGFP reporter gene under the control of an IFN-stimulated response element (ISRE) containing MxA promoter. In kind it is functional. As to conditions: 30 µM.
In assay [9] the target is T4, Tyrosyl-tRNA synthetase, putative (Trypanosoma cruzi (strain CL Brener)) (UniProt Q4DSP6).
T4 sequence (whole entry): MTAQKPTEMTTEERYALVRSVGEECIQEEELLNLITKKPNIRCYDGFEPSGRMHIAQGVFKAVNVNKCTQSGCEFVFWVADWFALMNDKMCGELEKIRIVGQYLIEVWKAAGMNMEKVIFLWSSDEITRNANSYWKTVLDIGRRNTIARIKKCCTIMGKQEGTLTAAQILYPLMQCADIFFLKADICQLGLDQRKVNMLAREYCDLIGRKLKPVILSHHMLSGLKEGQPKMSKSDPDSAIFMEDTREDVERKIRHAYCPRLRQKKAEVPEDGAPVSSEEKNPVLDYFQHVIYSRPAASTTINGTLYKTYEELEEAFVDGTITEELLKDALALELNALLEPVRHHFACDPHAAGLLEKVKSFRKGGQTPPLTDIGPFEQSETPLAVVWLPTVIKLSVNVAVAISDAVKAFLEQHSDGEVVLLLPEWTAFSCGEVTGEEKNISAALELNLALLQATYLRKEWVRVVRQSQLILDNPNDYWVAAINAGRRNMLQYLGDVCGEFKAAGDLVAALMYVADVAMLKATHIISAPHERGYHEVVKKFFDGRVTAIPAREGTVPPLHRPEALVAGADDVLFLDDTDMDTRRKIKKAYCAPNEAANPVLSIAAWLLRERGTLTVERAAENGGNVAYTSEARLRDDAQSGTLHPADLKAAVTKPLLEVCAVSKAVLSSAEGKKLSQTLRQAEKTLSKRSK
Briefly: Trypanosoma cruzi tyrosyl tRNA synthetase (TcYRS) _High Tyrosine SOP. Further: in the data most compounds retested in dose-response had high values. Format: functional. The settings on record: 30 µM.

The target of assay [10] is T4, Tyrosyl-tRNA synthetase, putative (Trypanosoma cruzi (strain CL Brener)). Briefly: Trypanosoma cruzi tyrosyl tRNA synthetase (TcYRS) SOP. Format: functional. As to conditions: 30 µM.
Assay [11] concerns the target Chromo domain-containing protein 1 (Saccharomyces cerevisiae (strain ATCC 204508 / S288c) (Baker's yeast)) (UniProt P32657). Briefly: ScCHD-1 Enzyme Inhibition Assay. Further: in the data most compounds retested in dose-response had high values. Format: functional. The settings on record: 30 µM.

Chromo domain-containing protein 1 (Saccharomyces cerevisiae (strain ATCC 204508 / S288c) (Baker's yeast)), sequence (P32657 whole entry, the tested form may be a part): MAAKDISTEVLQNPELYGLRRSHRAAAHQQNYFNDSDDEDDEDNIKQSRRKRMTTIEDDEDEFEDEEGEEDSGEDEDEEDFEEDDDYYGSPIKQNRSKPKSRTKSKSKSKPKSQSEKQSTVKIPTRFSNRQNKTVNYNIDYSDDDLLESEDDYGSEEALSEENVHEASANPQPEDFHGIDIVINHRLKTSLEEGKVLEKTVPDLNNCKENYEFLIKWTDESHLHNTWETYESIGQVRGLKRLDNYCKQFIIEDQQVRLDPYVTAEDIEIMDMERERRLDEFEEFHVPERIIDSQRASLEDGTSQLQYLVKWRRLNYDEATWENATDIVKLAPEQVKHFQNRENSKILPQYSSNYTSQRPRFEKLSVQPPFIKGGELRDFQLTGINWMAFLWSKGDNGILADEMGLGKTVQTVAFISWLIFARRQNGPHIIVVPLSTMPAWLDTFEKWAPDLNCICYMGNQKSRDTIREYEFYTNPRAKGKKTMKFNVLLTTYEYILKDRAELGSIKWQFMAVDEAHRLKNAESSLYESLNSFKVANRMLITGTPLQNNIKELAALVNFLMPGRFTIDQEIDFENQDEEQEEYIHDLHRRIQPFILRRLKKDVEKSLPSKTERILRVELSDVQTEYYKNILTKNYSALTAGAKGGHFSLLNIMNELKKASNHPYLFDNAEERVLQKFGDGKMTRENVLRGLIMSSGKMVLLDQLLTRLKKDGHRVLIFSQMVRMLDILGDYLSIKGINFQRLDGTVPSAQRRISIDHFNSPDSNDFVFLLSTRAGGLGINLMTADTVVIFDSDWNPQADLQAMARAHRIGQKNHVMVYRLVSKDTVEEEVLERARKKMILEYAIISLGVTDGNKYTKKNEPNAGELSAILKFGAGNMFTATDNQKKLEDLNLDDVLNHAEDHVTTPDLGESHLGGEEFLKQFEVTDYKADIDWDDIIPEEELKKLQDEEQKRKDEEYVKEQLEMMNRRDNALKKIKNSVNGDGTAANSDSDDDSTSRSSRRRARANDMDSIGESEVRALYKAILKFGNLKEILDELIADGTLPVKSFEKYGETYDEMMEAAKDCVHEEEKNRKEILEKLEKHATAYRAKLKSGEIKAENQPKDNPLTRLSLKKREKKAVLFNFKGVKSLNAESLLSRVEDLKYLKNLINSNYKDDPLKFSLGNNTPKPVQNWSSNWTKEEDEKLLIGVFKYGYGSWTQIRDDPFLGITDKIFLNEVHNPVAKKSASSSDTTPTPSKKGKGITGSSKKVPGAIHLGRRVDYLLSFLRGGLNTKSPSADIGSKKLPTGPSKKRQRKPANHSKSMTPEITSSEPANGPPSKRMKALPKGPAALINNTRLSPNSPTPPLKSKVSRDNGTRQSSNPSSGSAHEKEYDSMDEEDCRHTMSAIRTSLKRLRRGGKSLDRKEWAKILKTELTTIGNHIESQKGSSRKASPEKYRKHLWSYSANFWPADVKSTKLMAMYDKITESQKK
Sialic acid-binding Ig-like lectin 9 (Homo sapiens), sequence (Q9Y336 whole entry): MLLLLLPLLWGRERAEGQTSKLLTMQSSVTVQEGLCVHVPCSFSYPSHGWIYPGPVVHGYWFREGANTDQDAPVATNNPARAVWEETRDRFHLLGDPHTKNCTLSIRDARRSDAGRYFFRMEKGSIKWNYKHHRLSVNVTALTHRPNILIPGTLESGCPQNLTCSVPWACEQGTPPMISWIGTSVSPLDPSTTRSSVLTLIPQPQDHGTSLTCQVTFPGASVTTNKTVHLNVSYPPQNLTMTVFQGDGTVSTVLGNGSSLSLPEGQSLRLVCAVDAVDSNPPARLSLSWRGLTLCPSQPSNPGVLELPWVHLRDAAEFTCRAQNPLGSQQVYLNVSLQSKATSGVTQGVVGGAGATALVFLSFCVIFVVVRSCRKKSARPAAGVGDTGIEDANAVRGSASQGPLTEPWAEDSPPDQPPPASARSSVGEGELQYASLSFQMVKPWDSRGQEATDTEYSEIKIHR
Protein translocase subunit SecA (Escherichia coli (strain K12)), sequence (P10408 whole entry): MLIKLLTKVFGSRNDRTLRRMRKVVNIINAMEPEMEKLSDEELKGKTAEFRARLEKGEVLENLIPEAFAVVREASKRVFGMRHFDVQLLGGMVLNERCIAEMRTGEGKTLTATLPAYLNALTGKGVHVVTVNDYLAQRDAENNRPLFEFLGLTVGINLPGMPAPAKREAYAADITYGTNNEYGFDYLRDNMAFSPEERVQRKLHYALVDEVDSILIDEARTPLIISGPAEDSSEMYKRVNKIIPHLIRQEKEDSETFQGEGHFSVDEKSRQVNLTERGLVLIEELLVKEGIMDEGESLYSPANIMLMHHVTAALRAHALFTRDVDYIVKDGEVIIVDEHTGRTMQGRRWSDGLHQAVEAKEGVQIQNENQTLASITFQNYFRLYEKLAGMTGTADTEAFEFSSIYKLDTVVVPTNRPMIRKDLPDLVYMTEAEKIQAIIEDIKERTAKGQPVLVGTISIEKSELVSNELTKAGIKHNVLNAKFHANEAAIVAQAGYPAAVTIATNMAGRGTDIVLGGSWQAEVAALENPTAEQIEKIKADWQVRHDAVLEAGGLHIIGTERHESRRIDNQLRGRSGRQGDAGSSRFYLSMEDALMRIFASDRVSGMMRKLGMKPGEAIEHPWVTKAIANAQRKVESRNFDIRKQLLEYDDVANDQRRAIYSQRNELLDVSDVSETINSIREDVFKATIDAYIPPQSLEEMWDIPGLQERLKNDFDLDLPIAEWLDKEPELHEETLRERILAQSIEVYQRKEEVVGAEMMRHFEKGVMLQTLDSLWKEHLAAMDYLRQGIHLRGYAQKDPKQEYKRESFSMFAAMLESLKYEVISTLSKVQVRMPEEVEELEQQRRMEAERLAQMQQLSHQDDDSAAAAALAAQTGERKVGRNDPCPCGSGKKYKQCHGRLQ

On to `COc1cccc(CN(C)C(=O)CN2CC(n3nc(C)cc3C)C2)c1`, for which the Percent Effect was -0.578% in assay [1]; -73.7% in assay [2]; 0.521% in [3]; -5.84% in assay [4]; 1.27% in assay [5]; 1.18% in assay [6]. The Percent Effect is 24.3% in assay [7]; 23.1% in assay [8]; 26.6% in assay [9]; 39% in assay [10]; -4.54% in assay [11].

`O=C(CCCn1cncn1)NC1(c2ccccc2)CCC1`: the Percent Effect in assay [1] is -7.52%; in assay [2], 7.79%; in assay [3], 1.86%; in assay [4], 8.16%; in assay [5] it was -6%; in assay [6], -11%. The Percent Effect in assay [7] was 13.6%; in [8], 15.5%; in assay [9], 3.23%; in [10], 11.1%; in assay [11] it was -1%.

`Cc1cccc(C2(C(=O)NCCCn3cccn3)CC2)c1`: the Percent Effect is -2.92% in assay [1]; 19.2% in [2]; -1.18% in [3]; 14.6% in assay [4]; 2.94% in [5]; 17.3% in [6]. Also, the Percent Effect is 10.5% in assay [7]; 8.26% in assay [8]; 3.23% in assay [9]; 15% in [10]; -6.34% in [11].

With `COc1ccccc1CC(=O)N1CCC(NCc2c[nH]nc2C)CC1`, the Percent Effect in [1] is -1.53%; in assay [2] it was 13.5%; in assay [3], -1.94%; in [4], -8.2%; in assay [5], -1.02%; in assay [6], 0.924%. Further, the Percent Effect is 3.95% in assay [7]; 2.04% in [8]; 7.92% in assay [9]; 23.2% in assay [10]; -6.91% in assay [11].

With `N#Cc1ccc(CN2CCN(C(=O)C3CCC3)[C@@H]3CS(=O)(=O)C[C@@H]32)cc1`, the Percent Effect in assay [1] was -4.22%; in [2], 5.2%; in assay [3], 3.66%; in [4] it was 3.04%; in [5], -5.61%; in assay [6], -20.7%. Moreover, the Percent Effect in assay [7] was 8.98%; in [8] it was 14.4%; in [9], 4.3%; in assay [10], 8.64%; in assay [11], -1.71%.

Regarding `O=S1(=O)c2ccccc2C2(CCN(Cc3ccccc3)C2)N1CC1CC1` (stereo unspecified), the Percent Effect in assay [1] is -1.03%; in [2] it was 0%; in assay [3] it was 12.2%; in assay [4], 4.58%; in [5], 1.18%; in [6] it was 2.1%. In addition, the Percent Effect in assay [7] is -0.264%; in assay [8], 32.1%; in [9] it was 3.19%; in assay [10], 3.85%; in [11], 2.59%.

`CCNC(=O)c1nc2c(s1)CCCN2S(C)(=O)=O`: the Percent Effect is -5.43% in assay [1]; 24% in [2]; -3.85% in [3]; -4.95% in assay [4]; 0.772% in assay [5]; -56.8% in assay [6]. Besides, the Percent Effect was 5.81% in [7]; 22.1% in assay [8]; -6.25% in assay [9]; 15% in assay [10]; -18.4% in assay [11].

On to `O=C(Cn1c(=O)n(Cc2ccco2)c2ncccc21)NC1CCCCC1`, for which the Percent Effect in assay [1] was -8.09%; in assay [2], 14.9%; in assay [3], -4.42%; in [4], 11.5%; in assay [5], 8.5%; in assay [6], -4.41%. Further, the Percent Effect was 18.6% in [7]; 3.85% in [8]; 6.45% in assay [9]; 14.3% in assay [10]; 53% in [11].

Consider `Cn1cc(CN2CCC3(CCCN(Cc4ccccn4)C3)CC2)cn1`, for which the Percent Effect in assay [1] was -1.45%; in [2], -5.48%; in [3], -0.391%; in assay [4], 0.486%; in assay [5], 2.98%; in assay [6], 1.2%. In addition, the Percent Effect is 4.54% in [7]; -10.8% in assay [8]; 3.12% in [9]; 1.24% in assay [10]; 3.63% in assay [11].

As for `O=C(COc1cccc(Br)c1)N1CCN(c2nccs2)CC1`, the Percent Effect was -4.01% in assay [1]; 18.7% in assay [2]; 3.31% in assay [3]; 10.4% in assay [4]; 4.58% in [5]; 47.4% in [6]. Also, the Percent Effect stood at 19.4% in assay [7]; 26.2% in [8]; 3.83% in [9]; 16.1% in [10]; 84.6% in assay [11].

For the molecule `Cc1cccc(NS(=O)(=O)c2cc(C(=O)O)oc2C)c1Cl`, the Percent Effect in assay [1] is -6.42%; in [2], 0%; in assay [3], 0.702%; in assay [4], 9.91%; in [5], 6.18%; in [6], -4.27%. For the same molecule, the Percent Effect in assay [7] was 0.338%; in assay [8] it was 3.85%; in assay [9], 1.94%; in [10] it was 9.76%; in [11], -7.97%.

The values above are taken from ChEMBL document CHEMBL3988442, “University of Dundee, Small-Polar-MMV Screening Library” (2021).
